# Measurements from PubChem BioAssay (Tox21).
# Inconclusive results are not listed. Activity calls are given as the source filed them. Calls follow the shape of the dose curve; as a rule, active = well fitted cell-killing curve with a large enough effect in the repeat runs; inconclusive = weak or mixed curves; inactive = flat fitted curve, though single readings scatter.
# Experiment: qHTS RealTime-Glo MT Cell Viability Assay in HepG2 cells - 24 hour (AID 1224867); also: nearly all actives have a fitted effect of over 50% in size
# Conditions: RealTime-Glo luminescence; series mostly up to 76.8 µM; activity change, negative = cytotoxicity: at the top concentration
# Source text: U.S. Tox21 Program National Center for Advancing Translational Sciences [NCATS] NIH Chemical Genomics Center [NCGC] U.S. Environmental Protection Agency [EPA] National Institutes of Environmental Health Sciences [NIEHS] National Toxicology Program [NTP] U.S. Food and Drug Administration [FDA] Tox21 Assay Overview: Measure of cell viability is critical in the cell-base assay. Analysis of cell viability is necessary for the characterization of cell responses to cytotoxic drugs and environmental stress. A RealTime-Glo MT Cell Viability Assay to monitor cell viability in real time of continues cell culture during 40 hours of compound treatment was used to screen Tox21 10K library compounds in HepG2 cells. The RealTime-Glo MT Cell Viability Assay is a nonlytic, homogeneous, bioluminescent method to measure cell viability in real time using a simple, plate-based method. The assay involves adding NanoLuc luciferase and a cell-permeant prosubstrate to cells in culture. Viable cells reduce the proprietary prosubstrate to generate a substrate for NanoLuc luciferase. This substrate diffuses from cells into the surrounding culture medium, where it is rapidly used by the NanoLuc Enzyme to produce a luminescent signal. The signal correlates with the number of viable cells, making the assay well suited for cytotoxicity studies.
# Tox21 Assay Protocol Summary: The mixture of HepG2 cell suspension and reagents were dispensed at 600cells/6 ul/well in 1536-well tissue culture treated black solid bottom plates using a Multidrop dispenser. After the assay plates were incubated at a 37 C/5% CO2 incubator for 5 hours, 23 nL of compounds dissolved in DMSO, positive and negative controls was transferred to the assay plate by a pintool work station. The plates were incubated at 37 C for 40 hours. The luminescence intensity were measured at 0h, 8h, 16h, 24h, 32h and 40h time points using ViewLux plate reader during compound treatment.
# % is scaled to controls: 0 for no effect and ±100 for the full control effect; potency is read from the fitted curve at half-maximal effect.
SMILES,"activity change, negative = cytotoxicity",Potency
OC(CCN1CCCC1)(c1ccccc1)C1CCCCC1 (stereo not given),-0.311% [at 35.3 µM] (inactive),
C=CC(C)(CCC=C(C)C)OC(=O)CC(C)C (stereo not given),0.825% (inactive),
Brc1cc(Br)c(Oc2cc(Br)c(Br)cc2Br)cc1Br,-0.377% [at 35.3 µM] (inactive),
Cc1ccc2c(Br)cc(Br)c(O)c2n1,2.22% [at 35.3 µM] (inactive),
O=C(OCC(O)CO)c1ccccc1Nc1ccnc2cc(Cl)ccc12 (stereo not given),-18.5% [at 35.3 µM] (inactive),
CC(=O)OCC[N+](C)(C)C,2.05% [at 35.3 µM] (inactive),
O=C(O)c1ccc(OCCCOc2ccc(C(=O)O)cc2)cc1,3.31% [at 35.3 µM] (inactive),
CC[N+](CC)(CCNC(=O)C(=O)NCC[N+](CC)(CC)Cc1ccccc1Cl)Cc1ccccc1Cl,2.57% [at 35.3 µM] (inactive),
C=C(C)CCCC(C)CCO (stereo not given),1.85% (inactive),
N#[N+]c1ccc2c(S(=O)(=O)[O-])cccc2c1O,-5.73% (inactive),
O=C(O)c1cccc(-c2noc(-c3ccccc3F)n2)c1,5.7% [at 35.3 µM] (inactive),
Clc1cc(Cl)nc(Cl)n1,1.13% (inactive),
Cc1cc(=O)c2c(O)c3c(O)cc(=O)c4c3c3c(cc(O)c1c23)C(C)(C)C=4O,-25.2% [at 15.8 µM] (inactive),
O=C1NC(=O)c2cc([N+](=O)[O-])ccc21,2.23% (inactive),
CCCCCCNC(=O)n1cc(F)c(=O)[nH]c1=O,1.85% [at 35.3 µM] (inactive),
C[C@]1(Cn2ccnn2)[C@H](C(=O)O)N2C(=O)C[C@H]2S1(=O)=O,2.21% [at 35.3 µM] (inactive),
C=CC(=O)[O-].C=CC(=O)[O-].[Zn+2],-5.81% (inactive),
C1C[C@@H]2[C@H]3CC[C@H](C3)[C@@H]2C1,1.49% (inactive),
CC1=C(CC=O)C(C)(C)CCC1,2.49% (inactive),
CC(CCC(=O)O)C(=O)O (stereo not given),3.7% (inactive),

SMILES,"activity change, negative = cytotoxicity",Potency
Cc1cc(C)c(N)cc1C,-0.689% (inactive),
CCCCN(CCN(CCCC)C(=O)N1CCOCC1)C(=O)N1CCOCC1,-7.49% [at 35.3 µM] (inactive),
CC(C)COCC(CN(Cc1ccccc1)c1ccccc1)N1CCCC1 (stereo not given),,23.9 µM (active)
CCC(C)COC(C)=O (stereo not given),4.81% (inactive),
CCOc1ccccc1O[C@H](c1ccccc1)[C@H]1CNCCO1,-0.725% [at 35.3 µM] (inactive),
CNC(=O)c1cnn(-c2nc(N)c3ncn([C@@H]4O[C@H](CO)[C@@H](O)[C@H]4O)c3n2)c1,-0.405% [at 35.3 µM] (inactive),
O=C(Cn1ccnc1[N+](=O)[O-])NCCO,1.68% [at 35.3 µM] (inactive),
C/C=C/C=C/C=O,4.67% (inactive),
CCCCN(CCCC)C(C(N)=O)c1ccc(OC)cc1 (stereo not given),0.906% [at 35.3 µM] (inactive),
Oc1ccc(Cl)c2cccnc12,-12% [at 35.3 µM] (inactive),
O=Cc1c2ccccc2c(Cl)c2ccccc12,-0.69% [at 35.3 µM] (inactive),
O=C(O)CCc1nc(-c2ccccc2)c(-c2ccccc2)o1,2.25% [at 35.3 µM] (inactive),
C=C(C)[C@@H]1CCC2=CCC[C@@H](C)[C@]2(C)C1,-2.57% (inactive),
CCCCCC#CC(=O)OC,-3.03% (inactive),
COc1ccc(OC(=O)N(CC(=O)O)Cc2ccc(OCCc3nc(-c4ccccc4)oc3C)cc2)cc1,-10.1% [at 35.3 µM] (inactive),
OCCOCC#CCOCCO,1.99% (inactive),
CC(=O)c1ccc([N+](=O)[O-])cc1,2.37% (inactive),
C=COCC(C)C,3.31% (inactive),
CCCCC(CC)CN (stereo not given),2.44% (inactive),
CC(=O)OCCN(CCOC(C)=O)c1ccc(N=Nc2ccc([N+](=O)[O-])cc2C#N)cc1,-12% (inactive),
